Rows were chosen to be rich in hits. Some 21% of all compounds tested hit in one or more screens of this group.
Shiga toxin inh = inhibitors of Shiga toxin in Vero cells. Vero cells, Shiga toxin protein synthesis inhibition reporter. inhibition, % at 38.7 µM. hit rate 9.2% among 290,000. AID 2315; in the data active = inhibition mostly above about 28%, no sharp cut-off; inactive = mostly below about 43%; also: 0% is about no effect
SARS PLpro yeast = SARS-CoV PLP inhibition in yeast. S. cerevisiae expressing SARS-CoV PLpro, growth rescue. Potency, µM (top dose mostly 32.9 µM), for inactives: at the top dose activity, positive = growth rescue, actives largely listed as activators. hit rate 0.19% among 330,000. AID 485353; also: potency is read from the fitted curve at half-maximal effect; 0% is about no effect; nearly all actives have a fitted effect of over 55% in size
NS1 function inh = blocks influenza NS1 protein function; hit rate 0.4% among 270,000; Potency, µM (titrated, usually from 46.1 µM), inactives show top-dose activity, positive = more growth; AID 2326; also: potency is read from the fitted curve at half-maximal effect; actives are rising curves; nearly all actives have a fitted effect of over 50% in size
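Growth recovery, yeast-based: influenza A NS1 expressed in S. cerevisiae causes slow growth, and suppressors are detected by OD600. The parent strain without NS1 is used as positive control.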
Pf growth 96h = P. falciparum growth inhibition at 96 hour, primary screen for plastid delayed-death inhibitors | AID 504834 | P. falciparum luciferase reporter growth, 96 h | hit rate 6.9% among 320,000 | Potency, µM (doses to about 28.7 µM), without a hit: at the top dose activity change, negative = inhibition, actives largely listed as inhibitors; active = well fitted inhibition curve with a large enough effect; inconclusive = small, poorly fitted or top-dose-only effect, or another doubt; inactive = no such curve, though single readings can be large or run the other way; also: potency is read from the fitted curve at half-maximal effect; % is scaled to controls: 0 for no effect and ±100 for the full control effect
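Two parasite generations (96 h, 37 C, 5% CO2) of compound exposure in infected erythrocytes (0.05% parasitemia, 2% hematocrit). Luciferase-reporter P. falciparum; decreased luminescence indicates inhibited growth, aimed at apicoplast-acting delayed death.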
Pf growth 48h = P. falciparum growth inhibition at 48 hours (one generation); P. falciparum luciferase growth in erythrocytes, 48 h; Potency, µM (series often up to 28.7 µM), for inactives: at the top dose activity change, negative = inhibition, actives largely listed as inhibitors; hit rate 5.9% among 310,000; active = well fitted inhibition curve with a large enough effect; inconclusive = small, poorly fitted or top-dose-only effect, or another doubt; inactive = no such curve, though single readings can be large or run the other way; also: potency is read from the fitted curve at half-maximal effect; % is scaled to controls: 0 for no effect and ±100 for the full control effect
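Cell-based growth assay: transgenic P. falciparum expressing firefly luciferase, cultured in red cells within RPMI 1640 containing 0.5% w/v Albumax, 24 mM bicarbonate and gentamycin. A drop in luciferase activity indicates inhibition.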
Cycloheximide cs = affects cycloheximide protein synthesis inhibition readout, counter-screen | cell reporter, cycloheximide protein synthesis inhibition counterscreen | max response, % | hit rate 12% among 300,000 | AID 2314; in the data active = max response mostly above about 13%, no sharp cut-off; inactive = mostly below about 14%; also: read at 38.3 µM for the half of the compounds with a filed dose; 0% is about no effect
Numbers without * were called inactive; ? = inconclusive; . = no result given; [ ] = dose if it differs, or a comment. Unless noted, calls follow the shape of the full dose curve.

SMILES	Shiga toxin inh	SARS PLpro yeast	NS1 function inh	Pf growth 96h	Pf growth 48h	Cycloheximide cs
COCCNC(=O)C1CCCN(c2ncccn2)C1 (stereo not drawn)	-8	5%	-3%	?	0%	-1
O=C(Nc1nc2cc3c(cc2s1)OCO3)c1cccc(N2C(=O)CCC2=O)c1	50*	-1%	-4%	66%	61%	25*
CC(=O)c1ccc(C(=O)N2CCC(n3nccc3NC(=O)C3CC3)CC2)cc1	-16	2%	7%	-24%	-17%	-1
O=S(=O)(NCc1ccccc1)c1ccc(-n2cccn2)cc1	-1	-6%	-12%	?	7%	10
COc1ccc(CSCC(=O)N/N=C/c2ccc(OCC(=O)NCc3ccco3)cc2)cc1	7	6%	4%	-3%	-21%	-2
NC1=NC(=O)/C(=C\c2ccco2)S1	-5	1%	-77%	52%	0%	17*
COc1ccc(Cc2ccccc2C(=O)O)c2ccccc12	.	.	0%	.	.	.
COc1cccc(CCNCc2cccc(C(F)(F)F)c2)c1	-23	0%	.	42%[1.15 µM]	-20%	2
Cc1cc(N2CCC(N(C)C3CCCC3)CC2)nc2cc(O)ccc12	10	8%	-1%	-26%	1.9µM*	-2
Cc1c(C(=O)N2CC(C)OC(C)C2)[nH]c2ccc(Br)cc12 (stereo not drawn)	-4	-3%	-5%	13µM*	?	-2
CC1CC(C)(C)NC(=S)N1CC(=O)NCc1ccc(F)cc1 (stereo not drawn)	-19	3%	.	-15%	-3%	10
O=C(C1=COCCO1)N1CCN(S(=O)(=O)c2cccc(Cl)c2Cl)CC1	-17	-3%	-2%	15µM*	?	-3
CN(Cc1cccc(Cl)c1Cl)C(=O)c1ccc(NC(=O)CC#N)cc1	-8	15%	20%	15µM*	-27%	-6
CC(=O)C1=C(C)NC(=S)NC1c1cccc([N+](=O)[O-])c1 (stereo not drawn)	-22	4%	.	6%	0%	-1
COc1ccc(S(=O)(=O)Nc2ccc3c(c2)C(=O)N([C@H](C)CO)C[C@H](C)[C@@H](CN(C)S(=O)(=O)c2ccc(F)cc2)O3)cc1	.	2%	.	.	.	.
COc1ccc2[nH]c(=O)c(CN(Cc3cccs3)C(=S)Nc3ccccc3)cc2c1	13	15%	2%	4.7µM*	?	-1
CCCCCC(=O)Nc1ccc(Cl)cn1	61*	-2%	3%	19%	45%	39*
CN(C)C(=O)c1ccc(-c2cc(C(F)(F)F)nn2C)s1	53*	-2%	0%	103%	198%	39*
Cc1ccc2oc(=O)n(CCCOc3ccccc3)c2c1	104*	-5%	-48%	80%	46%	35*
COc1ccccc1CNC(=O)COC(=O)CCC(=O)c1cccs1	6	0%	8%	-12%	28%	17
COc1cccc(NC(=O)C2C3C=CC(C3)C2C(=O)O)c1 (stereo not drawn)	1	-7%	-12%	0%	11%	-3
O=C(CSc1nnnn1-c1ccccc1)Nc1nsc(-c2ccccc2)n1	-9	0%	-4%	.	10%	-2
CCc1sc(C(=O)Nc2cccc(C(C)=O)c2)cc1C	16	-66%	-9%	72%	75%	28*
Cn1ncc(Cl)c1C(=O)N/N=C/c1cccc(OC2CSC2)c1	-2	1%	8%	-10%	1%	13
COc1ccc(N=C2C(=Nc3ccc(OC)cc3)N(c3ccc(OC)cc3)C(=S)N2c2ccccc2)cc1	70*	14%	-12%	.	28%	60*
SMILES	Shiga toxin inh	SARS PLpro yeast	NS1 function inh	Pf growth 96h	Pf growth 48h	Cycloheximide cs
c1ccc2c(CNC3CCCCCC3)c[nH]c2c1	-29	?	-8%	10µM*	.	-1
CC(=O)Nc1ccc(S(=O)(=O)N2CCSc3ccccc32)cc1	.	5%	.	.	.	.
O=C1c2ccccc2-c2nnc(-c3ccccc3)cc21	72*	-6%	-32%	?	2.6µM*	19*
CC(C)NC(=O)c1ccccc1S(=O)(=O)c1ccccc1C#N	-21	1%	1%	2%	35%	1
CCC(=O)n1nc(-c2cccnc2)nc1NCc1ccc(F)cc1	10	-3%	.	?	-12%	9
CC(=O)Nc1ccc(NC(=O)C2CC(=O)N(C(C)C)C2)cc1 (stereo not drawn)	3	-1%	1%	?	?	-2
CN(C)CC1CCCCC1OC(=O)/C=C/c1ccccc1 (stereo not drawn)	3	-1%	-53%	47%	132%	8
COc1ccc(CCN(C)CC(O)COc2ccc(C(C)=O)cc2OC)cc1OC (stereo not drawn)	15	1%	7%	-8%	2%	-6
CCOC(=O)NC(=O)c1cn(Nc2ccccc2C(F)(F)F)c(=O)[nH]c1=O	-9	2%	0%	21%	8%	4
N#CC1(NC(=O)COc2ccc(C(N)=O)cc2)CCCC1	.	1%	.	.	.	.
O=c1[nH]c2ccc(NCc3ccc(F)cc3)cc2[nH]1	41*	3%	15%	?	39%	13*
Cc1ccc(C(=O)COC(=O)c2ccncc2)cc1[N+](=O)[O-]	21	-3%	16%	9.3µM*	24%	-3
CCOC(=O)[C@H]1[C@H]2COc3ccc(Br)cc3[C@H]2N2C(=O)CNC(=O)[C@@]12C	.	0%	.	?	4%	.
O=C(O)CCN1C(=O)/C(=C\c2ccc(-c3nc4ccccc4s3)o2)SC1=S	9	5%	9%	19%	.	10
O=C(O)CCN1C(=S)CSC1=S	.	.	-4%	.	.	.
O=C(NNC(=O)C(c1ccccc1)c1ccccc1)c1ccccn1	1	6%	-13%	2.6µM*	3.7µM*	-1
COc1ccc(S(=O)(=O)Cc2ccc(C(=O)N3CCN(c4cc(Cl)ccc4C)CC3)o2)cc1	-19	-8%	-39%	13µM*	.	-5
Cc1ccc(S(=O)(=O)N2CCC(=O)N(C(COCc3ccc(Cl)cc3)Cc3ccccc3)CC2)cc1 (stereo not drawn)	40	-26%	?	10µM*	12µM*	0
Nc1ccc(NC(=O)Nc2ccc(N)cc2)cc1	29*	0%	7%	81%	32%	17*
Cc1cccc(OC2CCN(Cc3nc(CC4CC4)no3)CC2)c1	-9	0%	-3%	4.7µM*	9%	-3
O=C(NCCCc1ccccc1)N1CCOCC1	-8	-1%	2%	2%	13%	-3
CCCc1cc(=O)oc2cc(Oc3ncccn3)ccc12	73	-3%	-7%	.	56%	16
Cc1cnc2c(c1)C(=O)c1ccccc1-2	21	-3%	-5%	2%	21%	11
O=C(CCCCl)NC(=S)Nc1ccc(N2CCOCC2)cc1	96*	-1%	8%	64%	128%	34*
CCOc1ccc(C(=O)NCCc2ccc3c(c2)OCCO3)cc1	21	-2%	.	50%	4%	9
